Test results taken from PubChem BioAssay AID624296 (National Center for Advancing Translational Sciences (NCATS), 2012).
Hit rate of the full screen: of about 350,000 compounds, about 9,900 (2.8%) were called active. Another 15% or so got no clear call; they are omitted. The full list was thinned out, with actives kept by preference. Values without a mark were called inactive. The call rests on the fitted dose curve; in most records, active means well fitted activation curve with a large enough effect; inconclusive means small, poorly fitted or top-dose-only effect; inactive means no such curve, though single readings can be large or run the other way.

Experiment: A quantitative high throughput screen for small molecules that induce DNA re-replication in MCF 10a normal breast cells. Further: nearly all actives have a fitted effect of over 50% in size. On activity, positive = re-replication: % of control where 0% means no effect.
Conditions: MCF 10A DNA re-replication, Hoechst nuclear intensity, 48 h; series mostly up to 46.1 µM; activity, positive = re-replication: at the top concentration
Potency means the concentration at half of the fitted maximal effect.

Compound | activity, positive = re-replication [%] | Potency
OCc1nc(CO)n(Cc2ccccc2)n1 | -22.2 | 
Cc1ccc(N/C=C/C(=O)c2ccccc2)cc1C | 23.9 | 
COC(=O)[C@]1(Cc2ccccc2)N[C@H](CN(C)S(=O)(=O)c2ccc(OC(F)(F)F)cc2)[C@@H]2C(=O)N(Cc3ccccc3)C(=O)[C@@H]21 | 9.99 | 
Cc1nn(Cc2ccc(Cl)cc2)c(Cl)c1/C=N/NC(=O)c1cccnc1 | -11 | 
Cc1ccc(-n2c(SCC(=O)N3CCC(C(=O)O)CC3)nc3ccccc3c2=O)cc1C | -3.72 | 
CCC(CO)Oc1cc(NC(=O)c2cccc(F)c2)c2ncn(C(C)C)c2c1 (stereo not given) | -20.7 | 
O=C1C=C(c2cc(C(F)(F)F)cc(C(F)(F)F)c2)C[C@@H](c2ccc3c(c2)OCO3)C1 | -4.9 | 
COc1ccc(OCCCON2C(=O)c3ccccc3C2=O)cc1 | 0.15 | 
O=C(CCN1CCCCC1)N=Nc1c(O)[nH]c2ccccc12 |  | 3.66 µM (active)
CC(C)(C)OC(=O)Nc1ccc([C@@H](NC(=O)OC(C)(C)C)C(=O)OC(C)(C)C)cc1 | -5.63 | 
O=C(N/N=C/c1ccc2c(c1)OCO2)C(=O)N1CCCC1 | 14.4 | 
Cc1cc(Nc2ccc(Cl)cc2)nc(N2CCOCC2)n1 | 4.08 | 
O=C(N[C@@H](Cc1ccccc1)C(=O)OCc1ccccc1)c1nc[nH]c1C(=O)NC1CCNCC1 | 0.257 | 
O=C(COc1ccccc1)NCCc1nc2ccccc2[nH]1 | 2.97 | 
CCOc1ccc(C(=O)Nc2cc(OC)ccc2OC)cc1 | 1.23 | 
O=C(CSc1ccc(/C=N/NC(=O)c2cccc(F)c2)o1)Nc1ccccc1 | -3.18 | 
CN(CCc1ccccc1)C(=O)c1cccc(NC(=O)Cc2cccc(NC(=O)C3CCCN(C(=O)CCc4ccccc4)C3)c2)c1 (stereo not given) | 3.16 | 
COc1ccc(-c2csc3nc(-c4ccccc4F)oc(=O)c23)cc1OC |  | 8.2 µM (active)
OC(COc1ccc(Br)cc1)CN1CCCC1 (stereo not given) | 12.5 | 
COc1cc2ccccc2cc1C(=O)Nc1ccccc1C | 0.228 | 
O=C(N/N=C/c1coc2ccccc2c1=O)c1cc2ccccc2o1 | 17.6 | 
CCC(=O)Nc1ccc2nn(-c3ccc(F)cc3)nc2c1 | 2.79 | 
S=c1[nH]nc(CSCc2ccc(Cl)cc2Cl)n1-c1ccccc1 |  | 20.6 µM (active)
N#CCC(=O)Nc1ccc(C(=O)OCC(=O)Nc2sc3c(c2C#N)CCCC3)cc1 | 2.07 | 
c1ccc(-c2ccc(OCCN3CCOCC3)cc2)cc1 | 10.6 | 

Compound | activity, positive = re-replication [%] | Potency
CCOC(=O)C1=C(CC)Nc2ccccc2N=C1NC(=O)c1cccc(S(=O)(=O)N2CCCC2)c1 |  | 23.1 µM (active)
COc1ccc(-c2csc(Nc3ccccn3)n2)cc1 | 0.252 | 
Cc1ccc(S(=O)(=O)N2CCN(c3ccccc3)CC2)cc1C | 1.22 | 
Cc1cccc(Nc2nnc(SCC(=O)c3c(N)n(C4CC4)c(=O)[nH]c3=O)s2)c1C | 3.57 | 
C#CCOCCOCCOCCNc1nc(N2CCN(C(=O)[C@H](CCC(=O)O)n3cc(CN)nn3)CC2)nc(N2CCN(C(=O)[C@H](CCC(=O)O)n3cc(CN)nn3)CC2)n1 | -1.24 | 
O=C(Cc1ccc(NC(=O)C2CCCN(C(=O)CCc3ccccc3)C2)cc1)Nc1ccc(C(=O)N2CCOCC2)cc1 (stereo not given) | -4.89 | 
COc1ccc(C(CNC(=O)c2cc(S(=O)(=O)Nc3cccc(C)c3)ccc2C)N2CCCC2)cc1 (stereo not given) | 14.7 | 
C/C(=N\NC(=O)c1ccoc1C)c1ccccc1O |  | 7.31 µM (active)
CC(C(=O)NC1CCCC1)N1CCN(S(=O)(=O)c2ccccc2Cl)CC1 (stereo not given) | 5.71 | 
CC(OC(=O)c1cc2ccccc2o1)C(=O)Nc1ccc(N2CCOCC2)cc1 (stereo not given) | 17 | 
Cc1ccccc1Nc1nnc(C)c(=O)[nH]1 | -1.32 | 
O=C(Nc1nnc(-c2ccccc2)o1)c1cccc(S(=O)(=O)N2CCOCC2)c1 | 3.72 | 
OC(c1nc2ccccc2[nH]1)C(O)C(O)C(O)c1nc2ccccc2[nH]1 (stereo not given) | -6.71 | 
O=C(COC(=O)c1ccc(F)cc1)Nc1ccc2c(c1)OCO2 | -2.32 | 
O=C(NCc1ccccc1)c1ccc(S(=O)(=O)Nc2cccc(C(F)(F)F)c2)cc1 | 4.4 | 
Nn1c(SCC(=O)NC2CCCc3ccccc32)nnc1C1CC1 (stereo not given) | -1.36 | 
NC(=O)C1(N2CCCC2)CCN(Cc2ccccc2)CC1 | 0.0869 | 
N=C1C(c2nc3ccccc3s2)=C(O)CN1NC(=O)c1ccc([N+](=O)[O-])cc1 |  | 3.66 µM (active)
CCc1ccc(CNC(=O)C2CCN(c3nnc(C)c4c(C)n(-c5ccc(C)cc5)nc34)CC2)cc1 |  | 7.31 µM (active)
Cc1ccc(CC(=O)Nc2ccc(S(=O)(=O)N3CCOCC3)cc2)cc1C | -4.17 | 
CC(OC(=O)c1cc2ccccc2[nH]1)C(=O)N(C)c1ccccc1 (stereo not given) | 9.46 | 
S=C(Nc1cccc(Cl)c1)Nc1ccc2cn[nH]c2c1 | -1.25 | 
Cc1cccc(-c2ncc(CN3CCC(CO)(CCCc4ccccc4)CC3)cn2)c1 |  | 18.4 µM (active)
O=C(COC(=O)c1ccncc1)Nc1ccc2c(c1)OCO2 | -1.83 | 
Fc1ccccc1COc1ccccc1CNCc1ccncc1 |  | 3.26 µM (active)
